Experimental findings from PubChem BioAssay are described below.

The source made the active and inactive calls.

In test [1] the test system is Human papillomavirus type 1a protein E7 (residues 44-93). Briefly: HPV1a E7 fragment binders on microarrays, primary screen, biochemical, small-molecule microarray, residues 44-93, 635 nm fluorescence (AID 1108).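 Also: E7 fragment applied at 1 µg/mL in TBST for 1 h at 4 C; score combines spot fluorescence with its signal to noise ratio.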 Conditions: small-molecule microarray binding, fluorescence 635 nm; higher = more signal.
Test [2] in a line: modulators of HCV replicon luciferase signal, primary screen, HCV replication inhibitor project, Huh7 cells, luciferase reporter (AID 1109).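 Also: huh7 hepatoma cells harbouring a luciferase neomycin HCV replicon reporter; luciferase luminescence as measure of HCV replicon replication; test concentration not given here.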 The following applies: 48 h, higher = more signal. (Replicon systems follow genome replication, usually without infectious particles.)
Test [3] has as its target Left-right determination factor 2 (Homo sapiens) (UniProt O00292). The experiment in a line: LEFTY2 binders on small-molecule microarrays, primary screen, biochemical, small-molecule microarray, 635 nm fluorescence scan (AID 1110). The following applies: LEFTY2 binding, higher = more signal.
The target in test [4] is Calmodulin-1 (Homo sapiens) (UniProt P0DP23). The experiment in a line: CALM1 binders on microarrays, EGTA buffer, profiling panel, biochemical, small-molecule microarray, Cy5-labelled CALM1 (AID 1111).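 Also: labelled calmodulin applied in Tris saline Tween buffer holding calcium plus EGTA and DTT.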 Conditions: Cy5-CALM1 binding fluorescence, higher = more signal.
Test [5] shares this target. The experiment in a line: calcium-bound CALM1 binders on microarrays, profiling panel, artefact control for SMM control-protein annotation, biochemical, small-molecule microarray, Cy5-labelled CALM1, plus calcium (AID 1112).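 Also: score merges spot fluorescence with signal to noise from triplicate slides.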 The following applies: Cy5-CALM1 binding fluorescence, higher = more signal.
Test [6] can be described thus: small-molecule microarray binders of probe aWnt5a, primary screen, biochemical, biotinylated probe, 635/667 nm fluorescence (AID 1113).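 Also: score merges 667 nm fluorescence intensity with signal-to-noise per printed feature.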 The following applies: higher = more signal.
Test [7] in a line: small-molecule microarray binders of probe aShh, primary screen, biochemical, biotinylated probe, 635/667 nm fluorescence (AID 1114).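 Also: probe is biotin-labelled aShh protein from a stem cell growth factor screen; measures binding of labelled protein to compounds printed on the slide; score merges feature fluorescence at 667 nm with signal-to-noise.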 The following applies: higher = more signal.
Test [8] is described as follows: small-molecule microarray binders of probe aNog, primary screen, biochemical, biotinylated probe, 635/667 nm fluorescence (AID 1115).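 Also: probe is biotinylated aNog protein used at 0.15 µg/mL for 1 h at 4 C; z-score combines 667 nm fluorescence of each spot with its signal to noise.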 The following applies: higher = more signal.
For test [9], the target named is Torsin-1A-interacting protein 1 (Homo sapiens) (UniProt Q5JTV8). Briefly: LAP1 binders from COS7 cell lysate, primary screen, small-molecule microarray, 635/667 nm fluorescence (AID 1116). Conditions: COS7-hLAP1 lysate binding, 635 nm fluorescence, higher = more signal.
Test [10] concerns the target Alpha-bungarotoxin (Bungarus multicinctus) (UniProt P60615). Briefly: alpha-bungarotoxin binders on microarray, profiling panel, artefact control for SMM control protein annotation, biochemical, small-molecule microarray, Alexa647 label, 635/667 nm fluorescence (AID 1117). Conditions: alpha-BTX-A647 binding fluorescence, higher = more signal.
For test [11], the target named is Albumin (Bos taurus) (UniProt P02769). The experiment in a line: bovine serum albumin binders on microarray, profiling panel, artefact control for SMM control protein annotation, biochemical, small-molecule microarray, Alexa647 label, 635/667 nm fluorescence (AID 1118).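 Also: score merges 667 nm emission intensity and signal-to-noise per printed compound spot.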 Conditions: BSA-A647 binding, fluorescence 635 nm, higher = more signal.
The nature of test [12]: small-molecule microarray binders of probe aXIP, primary screen, biochemical, NeuroSMM set, 635/667 nm fluorescence (AID 1119).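 Also: probe is the protein aXip251-270 applied at 1 µg/mL to compound-printed slides; binding of probe to printed compounds measured as 667 nm fluorescence plus signal to noise.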 The following applies: higher = more signal, called active from +8 up or from −8 down.
Test [13] is described as follows: small-molecule binders of probe aNOTCH3, primary screen, biochemical, small-molecule microarray, 635/667 nm fluorescence (AID 1120).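 Also: probe is a biotin-tagged antibody raised against NOTCH3 rather than NOTCH3 protein; score merges spot fluorescence near 667 nm with spot signal to noise.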 Conditions: higher = more signal.
Test [14] in a line: small-molecule binders of probe aNOTCH2, primary screen, biochemical, small-molecule microarray, 635/667 nm fluorescence (AID 1121).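 Also: score merges feature fluorescence read at 667 nm with its signal to noise.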 Conditions: higher = more signal.
Test [15] concerns the target Carbonic anhydrase 2 (Homo sapiens) (UniProt P00918). Briefly: CAII small-molecule binders, profiling panel, biochemical, small-molecule microarray, Alexa647-labelled CAII (AID 1122). The following applies: CAII-A647 binding fluorescence, higher = more signal.
The nature of test [16]: COS7 lysate on small-molecule microarray, probe aHis, 635 nm (AID 1123).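 Also: z-score combines 667nm fluorescence intensity with signal-to-noise per printed compound spot.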 Conditions: COS7 cell lysate, fluorescence, higher = more signal.
The nature of test [17]: compound binding in COS7 lysate, probe aLAP1, primary screen, cell lysate, small-molecule microarray (AID 1124).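 Also: lysate comes from COS7 cells expressing LAP1 and is applied at 0.3 µg/mL; score merges spot fluorescence near 667 nm with signal-to-noise over triplicate slides.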 The following applies: probe aLAP1, fluorescence, higher = more signal.
Test [18] deals with Sam68 (KHDRBS1). Briefly: Sam68 small-molecule binders, primary screen, biochemical, small-molecule microarray, 635 nm fluorescence (AID 1125).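 Also: score merges 667 nm channel intensity with signal to noise over triplicate slides.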 The following applies: small-molecule microarray binding, higher = more signal.
In test [19] the test system is Chordin-like protein 2 (CHRDL2). Briefly: CHRDL2 small-molecule binders, primary screen, biochemical, small-molecule microarray, 635 nm fluorescence (AID 1126).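 Also: printed compound slides probed with Chrdl2 protein at 4 µg/mL for 1 h at 4 C; score merges 667 nm emission intensity with signal to noise over three replicate slides.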 The following applies: small-molecule microarray binding, fluorescence 635 nm; higher = more signal.
The target in test [20] is Concanavalin-A (Canavalia ensiformis) (UniProt P02866). Briefly: ConA small-molecule binders, primary screen, artefact control for SMM control protein annotation, biochemical, small-molecule microarray, Alexa647 label, 635 nm (AID 1127).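 Also: z combines 667 nm emission intensity with signal-to-noise across three replicate slides.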 Conditions: ConA-A647 binding fluorescence, higher = more signal.
Chain of Concanavalin-A (Canavalia ensiformis) (P02866 whole entry, looked up): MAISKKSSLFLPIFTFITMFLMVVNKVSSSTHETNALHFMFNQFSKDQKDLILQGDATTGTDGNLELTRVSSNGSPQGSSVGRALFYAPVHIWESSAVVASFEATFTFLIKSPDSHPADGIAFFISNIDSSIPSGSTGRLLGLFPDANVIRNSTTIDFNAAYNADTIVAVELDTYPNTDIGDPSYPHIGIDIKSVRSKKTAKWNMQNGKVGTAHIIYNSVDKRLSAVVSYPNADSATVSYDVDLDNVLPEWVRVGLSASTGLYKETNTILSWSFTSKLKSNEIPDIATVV

Chain of Torsin-1A-interacting protein 1 (Homo sapiens) (Q5JTV8 whole entry, looked up): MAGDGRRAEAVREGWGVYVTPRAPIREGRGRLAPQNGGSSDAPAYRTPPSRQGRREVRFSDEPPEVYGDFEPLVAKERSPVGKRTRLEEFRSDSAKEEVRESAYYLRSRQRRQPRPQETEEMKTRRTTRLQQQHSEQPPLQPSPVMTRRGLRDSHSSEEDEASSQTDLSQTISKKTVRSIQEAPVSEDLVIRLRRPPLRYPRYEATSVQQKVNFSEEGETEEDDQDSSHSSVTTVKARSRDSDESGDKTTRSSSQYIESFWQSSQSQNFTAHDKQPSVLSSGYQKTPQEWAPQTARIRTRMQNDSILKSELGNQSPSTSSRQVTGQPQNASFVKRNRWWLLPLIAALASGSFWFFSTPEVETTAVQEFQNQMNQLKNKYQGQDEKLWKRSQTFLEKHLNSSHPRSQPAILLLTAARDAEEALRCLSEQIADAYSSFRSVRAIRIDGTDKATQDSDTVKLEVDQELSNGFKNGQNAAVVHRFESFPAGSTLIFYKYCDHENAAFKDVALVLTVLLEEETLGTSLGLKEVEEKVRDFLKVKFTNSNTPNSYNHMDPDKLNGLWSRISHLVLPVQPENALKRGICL
Chain of Alpha-bungarotoxin (Bungarus multicinctus) (P60615 whole entry, looked up): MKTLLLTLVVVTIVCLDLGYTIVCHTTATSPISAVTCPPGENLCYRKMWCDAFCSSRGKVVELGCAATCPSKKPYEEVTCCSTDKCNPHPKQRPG
Chain of Left-right determination factor 2 (Homo sapiens) (O00292 whole entry, looked up): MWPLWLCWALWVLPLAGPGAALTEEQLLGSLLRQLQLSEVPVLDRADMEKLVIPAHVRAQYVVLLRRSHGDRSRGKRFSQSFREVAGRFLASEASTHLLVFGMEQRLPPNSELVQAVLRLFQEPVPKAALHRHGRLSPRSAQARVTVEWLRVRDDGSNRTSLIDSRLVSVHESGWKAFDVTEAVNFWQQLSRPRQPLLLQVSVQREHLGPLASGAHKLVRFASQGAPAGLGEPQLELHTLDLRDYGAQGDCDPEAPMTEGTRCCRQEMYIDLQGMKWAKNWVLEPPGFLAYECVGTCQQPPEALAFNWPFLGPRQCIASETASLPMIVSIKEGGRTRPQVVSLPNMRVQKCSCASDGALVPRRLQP
Chain of Albumin (Bos taurus) (P02769 whole entry, looked up): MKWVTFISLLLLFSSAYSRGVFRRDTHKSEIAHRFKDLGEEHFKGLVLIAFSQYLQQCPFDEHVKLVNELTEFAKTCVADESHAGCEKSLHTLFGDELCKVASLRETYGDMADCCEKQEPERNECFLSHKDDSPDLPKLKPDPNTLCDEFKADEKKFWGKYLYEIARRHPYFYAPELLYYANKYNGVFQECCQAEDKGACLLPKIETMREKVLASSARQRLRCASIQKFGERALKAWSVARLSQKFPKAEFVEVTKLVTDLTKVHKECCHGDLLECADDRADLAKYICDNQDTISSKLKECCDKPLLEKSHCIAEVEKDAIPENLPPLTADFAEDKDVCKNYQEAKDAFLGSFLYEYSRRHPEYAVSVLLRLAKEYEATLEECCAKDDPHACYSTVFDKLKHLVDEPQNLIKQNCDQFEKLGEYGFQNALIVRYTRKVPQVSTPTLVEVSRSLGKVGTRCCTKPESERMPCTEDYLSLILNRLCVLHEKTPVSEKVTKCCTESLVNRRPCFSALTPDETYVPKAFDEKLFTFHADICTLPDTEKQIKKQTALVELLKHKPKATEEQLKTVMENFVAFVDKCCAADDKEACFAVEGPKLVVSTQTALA

Turning to `C=CCN(Cc1ccccc1)C(=O)C(c1cccs1)N(C(=O)/C=C\C(=O)O)c1ccc(CCOCCO)cc1` (stereo not given), the composite z-score in [1] was -0.774; in test [3] it was -2.57; in test [4] it was -0.722; in test [5], 0.665; in test [6], -0.191; in test [7], -0.138. For the same compound, the composite z-score was -0.242 in test [8]; -0.678 in [9]; -1.84 in test [10]; 0.955 in [11]; -0.416 in test [13]; -0.135 in [14]. Also, the composite z-score was 0.864 in test [15]; -0.691 in [16]; -0.679 in test [17]; -1.33 in [18]; -2.25 in [19]; -0.931 in [20]. Also, in [2], the z-score worked out at 0.386. In [12], the composite Z-score was 0.0165 (inactive).

For `C=CCN1C(=O)[C@]2(O[C@H](CCO)[C@@H]([Si](C)(C)c3ccc(OC)cc3)[C@@H]2C)c2cc(N(C=O)c3ccccc3)ccc21`, the composite z-score in [1] is -0.823; in test [3], -0.155; in test [4], 0.393; in [5], 0.217; in [6], -0.096; in test [7] it was 0.0684. For the same compound, the composite z-score in test [8] was 0.337; in test [9], 0.753; in test [10], 0.607; in test [11], 0.0925; in test [13], -0.0967; in [14], -0.0315. In addition, the composite z-score in test [15] was 0.561; in test [16], 0.225; in [17] it was 0.398; in [18] it was 0.518; in test [19] it was -0.0095; in test [20] it was 0.497. For the same compound, the z-score in [2] was -5.14. For the same compound, the composite Z-score in [12] is 0.111 (inactive).

`NCCCCCCNC(=O)[C@H]1C[C@H]2C(=O)N[C@@H](Cc3ccccc3)C(=O)N2[C@H]1c1cccc(OCCO)c1`: the composite z-score is 0.694 in [1]; 0.146 in test [3]; 2.14 in test [4]; 0.857 in test [5]; -0.0718 in test [6]; 0.356 in test [7]. The composite z-score in [8] is 0.0574; in test [9], 1.6; in [10], 0.576; in test [11], 0.845; in test [13] it was 0.0657; in [14], -0.0712. Besides, the composite z-score in [15] was 0.788; in test [16], 0.446; in test [17], 0.464; in [18], 0.58; in [19] it was -0.431; in test [20], 1.03. In addition, the z-score in [2] worked out at 0.794. In addition, in test [12], the composite Z-score is -0.336 (inactive).

As to `O=C1O[C@H](c2ccccc2)[C@H](c2ccccc2)N2[C@H]1[C@@H](C(=O)NC[C@H](O)c1ccccc1)[C@]1(C(=O)Nc3ccc(C#CC4=CCCCC4)cc31)[C@H]2c1ccccc1OCCO`, the composite z-score in test [1] was found to be 1.06; in [3] it was 0.155; in test [4] it was 1.42; in test [5] it was 0.944; in [6], 0.0101; in [7], 0.328. For the same compound, the composite z-score in test [8] is 0.157; in test [9], 1.02; in [10], 1.7; in test [11] it was 0.395; in [13], 0.0527; in test [14], -0.0614. For the same compound, the composite z-score in test [15] was 0.343; in [16], 1.32; in [17], 0.522; in test [18], 1.32; in test [19] it was -0.0358; in test [20] it was 0.978. In addition, in test [2], the z-score was -3.16. Also, the composite Z-score in test [12] is 0.0371 (inactive).

Consider `[N-]=[N+]=NCc1ccccc1C[C@@]1(C(=O)NCC(O)CO)N=C(c2ccc(OCCCO)cc2)O[C@@H]1c1ccccc1` (stereo not given in full), for which the composite z-score in [1] was 1.03; in [3], -1.38; in test [4], 0.899; in test [5], 1.25; in test [6], -0.0285; in test [7], 0.156. Moreover, the composite z-score is 0.723 in test [8]; 1.01 in [9]; 0.183 in [10]; 0.992 in test [11]; -0.0077 in test [13]; 0.0996 in test [14]. Besides, the composite z-score is 0.432 in [15]; 2.82 in test [16]; -0.177 in [17]; 0.331 in test [18]; -0.247 in test [19]; -1.11 in test [20]. Also, in [2], the z-score was -1.41. Besides, the composite Z-score in [12] was -0.191 (inactive).

Take `COCC(=C=CC[C@H](O)c1ccccc1OCCO)CCO`: the composite z-score was 0.0008 in test [1]; -0.378 in test [3]; -0.0866 in test [4]; -0.037 in test [5]; -0.096 in test [6]; 0.0723 in [7]. Moreover, the composite z-score in test [8] was 0.509; in test [9], 1.34; in test [10], 0.804; in test [11], 0.003; in test [13] it was -0.0048; in [14], -0.0475. The composite z-score in test [15] was 0.774; in test [16], 0.969; in [17], 0.162; in test [18] it was 0.853; in [19], -0.546; in test [20], 0.298. Further, the z-score in test [2] is -0.266. In [12], the composite Z-score is -0.325 (inactive).
